# Rows were chosen to be rich in hits. Some 2.7% of all compounds tested hit in one or more screens of this group.
# Pf gametocyte: inhibitors of late stage P. falciparum gametocyte viability | P. falciparum stage V gametocytes, ATP luminescence, 24 h | inhibition, % at 10.9 µM | 150,000 compounds, 0.065% hits;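 active = inhibition above the mean plus 3 SD of compounds within the control limits, set per campaign, cut at about 38% in these data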
# 14-3-3 Bad inh: disrupts binding of bovine 14-3-3 zeta to phospho-Bad peptide. 220,000 compounds, 0.71% hits. P63103. AID 781. TR-FRET 14-3-3zeta/Dy647-pBad peptide displacement, 1 h. inhibition, % at 21.7 µM;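 active = inhibition above about 70%, limit read from the data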
# Target sequence (P63103 whole entry, looked up): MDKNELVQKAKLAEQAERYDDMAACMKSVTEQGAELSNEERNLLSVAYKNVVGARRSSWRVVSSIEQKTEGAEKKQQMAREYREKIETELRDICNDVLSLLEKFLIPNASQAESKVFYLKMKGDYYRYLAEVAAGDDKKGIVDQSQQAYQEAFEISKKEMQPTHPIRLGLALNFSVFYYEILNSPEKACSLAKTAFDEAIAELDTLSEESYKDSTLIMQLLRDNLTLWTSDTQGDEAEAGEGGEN
# eIF4E 4G PPI: eIF4E/eIF4G interaction inhibition in translation initiation; AID 782; P63073+Q04637; 220,000 compounds, 0.37% hits; TR-FRET eIF4E-eIF4GI(517-606) binding, 2 h; inhibition, % at 21.7 µM;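 active = inhibition above about 30%, limit read from the data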
# Mcl1 Noxa PPI: Mcl-1/Noxa interaction inhibition | 220,000 compounds, 1.5% hits | TR-FRET Mcl-1/Noxa peptide binding, 2 h | Q07820 | inhibition, % at 21.7 µM;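 active = compounds that cut the protein-peptide binding signal by more than 50% relative to plate controls in a single-dose test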;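 also: His-tagged Mcl-1 with rhodamine Noxa BH3 peptide and terbium anti-His antibody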
# Target sequence (Q07820 whole entry, looked up): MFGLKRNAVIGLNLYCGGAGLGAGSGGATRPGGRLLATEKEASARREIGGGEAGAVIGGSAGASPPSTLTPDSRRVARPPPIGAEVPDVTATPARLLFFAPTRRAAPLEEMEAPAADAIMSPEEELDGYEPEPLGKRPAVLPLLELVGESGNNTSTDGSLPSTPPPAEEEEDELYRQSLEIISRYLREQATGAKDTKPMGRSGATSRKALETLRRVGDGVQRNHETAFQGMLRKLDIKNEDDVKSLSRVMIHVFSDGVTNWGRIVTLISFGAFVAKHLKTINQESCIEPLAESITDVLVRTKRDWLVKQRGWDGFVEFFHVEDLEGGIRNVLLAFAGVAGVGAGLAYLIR
# Mcl1-Bid inh: disrupts binding of human Mcl-1 to Bid peptide. 220,000 compounds, 0.97% hits. inhibition, % at 21.7 µM. Q07820. TR-FRET Mcl-1/Bid-Dy647 peptide binding, 1536-well. AID 1021;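 active = compounds that cut the binding signal by more than half at the single screening dose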;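 also: His-tagged Mcl-1 with europium anti-His antibody binding Bid BH3 peptide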
# Mcl-1 Bim block: inhibitors of Bim-Mcl-1 interaction, human; Q07820; Bead-based flow cytometry, Bim peptide-Mcl-1 binding; inhibition, % at 10 µM; 190,000 compounds, 0.1% hits; in the data active = inhibition above about 40%
# Numbers stand for hits; - = inactive; . = not tested or not shown; [ ] = dose if it differs, or a comment.
SMILES,Pf gametocyte,14-3-3 Bad inh,eIF4E 4G PPI,Mcl1 Noxa PPI,Mcl1-Bid inh,Mcl-1 Bim block
C=CCc1ccccc1OCC(O)CN1CCN(C(=O)OCC)CC1 (configuration not stated),-,-,-,-,-,-
CC(C)CNC(=S)N1CCN(C)CC1,-,80.7,-,-,-,-
O=C(CSC1CC(=O)N(c2ccc(C(=O)O)cc2)C1=O)Nc1ccc(Cl)cc1 (configuration not stated),.,-,-,-,-,-
CCOc1cc(/C=C2\SC(N)=NC2=O)ccc1O,-,.,.,.,.,.
COc1cc(NC(=O)COC(=O)c2cnccn2)c(C)cc1[N+](=O)[O-],-,-,-,-,-,.
Cc1ccc(/C=c2\sc3nc(-c4ccccc4Br)nn3c2=O)o1,.,-,-,78.6,62.2,-
CCc1ccc(OCc2nnc(SCC(=O)N3CCN(c4ccccc4)CC3)o2)cc1,.,-,-,-,-,-
N#CCC(=N)N1CCN(c2ccccc2Cl)CC1,-,-,-,-,-,-
N#C/C(=C\c1ccco1)c1nc2ccccc2s1,-,-,-,-,-,-
CCOC(=O)C1(CCCc2ccccc2)CCN(C(=O)c2cnn(CC)c2)CC1,-,-,-,-,-,-
O=C(/C=C/c1cn(-c2ccccc2)nc1-c1cccnc1)NCCN1CCOCC1,-,85,-,-,-,-
O=C(Cc1ccccc1)Nc1ccc(NC(=O)c2cccs2)cc1,-,-,-,-,-,-
COc1ccc(-c2[nH]ncc2CN2CCCC2c2nonc2C)c(F)c1 (configuration not stated),38.6,-,-,-,-,-
CCOC(=O)Cn1c(=O)oc2cc(S(=O)(=O)NCc3cccs3)ccc21,.,-,54.0[fluorescence artefact?],-,-,-
Fc1ccc(CCNC(=S)Nc2ccc(F)c(Cl)c2)cc1,-,-,-,-,-,-
CCCCNC(=S)N1CCN(C)CC1,-,-,-,-,-,-
CCOc1cc(/C=C2\SC(=O)N=C2N)ccc1O,.,-,-,52,-,-
CCNc1nc(NCC)nc(C(=O)Nc2ccccc2)n1,.,-,-,64.8,-,-
O=C(COc1cccnc1[N+](=O)[O-])c1ccc(Cl)s1,-,-,-,81.8,80.5,.
CCOc1nc(-c2ccccc2)ncc1Oc1ccccc1,-,.,.,.,.,.
COc1ccc(Cn2nnnc2C(CC(C)C)N2CCC(C(N)=O)CC2)cc1 (configuration not stated),.,-,-,-,-,-
CCCCC1=CC2=CC(=O)C(C)(OC(=O)c3cnc4ccccc4n3)C(=O)C2=CO1 (configuration not stated),.,-,-,62,-,.
O=C(Nc1nc2ccccc2s1)c1cc2c(s1)-c1ccccc1OC2,.,-,-,-,57,-
O=C(NCC1CCCO1)c1ccc(CSCc2cccc(F)c2)o1 (configuration not stated),-,-,-,-,89.5,-
COc1ccc(C2SCC(=O)N2CCCN(C)C)cc1 (configuration not stated),.,-,-,-,91,-
SMILES,Pf gametocyte,14-3-3 Bad inh,eIF4E 4G PPI,Mcl1 Noxa PPI,Mcl1-Bid inh,Mcl-1 Bim block
O=C(Nc1ccccc1C(=O)N/N=C/c1ccco1)c1ccc(F)cc1,.,-,-,-,-,-
COC(=O)c1ccc(C)c(NC(=O)CCNC(=O)c2ccc([N+](=O)[O-])cc2)c1,.,-,-,-,-,46
N#CC1=C(O)C(c2ccccc2)n2c1nc(=O)c1ccccc12 (configuration not stated),.,90,-,-,-,-
CCC(=O)c1ccc(/C=C/c2nc3ccccc3n2C)o1,.,-,-,-,-,-
COc1ccc(C(=O)Nc2ccc(C(=O)OCC(=O)c3cccc4ccccc34)cc2)cc1,-,-,-,-,-,44.0
CCOc1ccc(C2CC(=O)N(Nc3ccc([N+](=O)[O-])cc3[N+](=O)[O-])C2=O)cc1 (configuration not stated),-,-,-,54,-,.
COc1cccc(C(=O)N2CCN(Cc3cccc(F)c3)CC2)c1,-,-,-,-,-,-
O=C(ONc1ccc(N=NC(=O)c2ccccc2O)cc1)c1ccccc1,-,-,-,84,88,-
CCCCNC(=O)c1ccc(S(=O)(=O)c2ccc(Cl)cc2)c(NC(C)=O)c1,-,72,-,-,-,-
CCOC(=O)C1C(=O)CC(C)(O)C(C(=O)OCC)C1c1ccco1 (configuration not stated),.,-,-,-,-,-
O=[N+]([O-])c1ccc(-c2ccc(/C=N/c3c(-c4ccco4)nc4ccccn34)o2)c(Cl)c1,.,-,-,62.1,56.8,-
CCc1nnc(NC(=O)CSc2ccc(-c3ccco3)nn2)s1,-,-,-,59,-,-
CCn1c2ccccc2c2cc(/C=N/NC(=O)c3cc(O)cc(O)c3)ccc21,-,-,-,63,-,-
C=CCN=C1SC(C)C(=O)N1S(=O)(=O)c1ccccc1 (configuration not stated),.,-,-,-,-,-
COc1ccc2c([N+](=O)[O-])c(Cl)[nH]c2c1,-,-,-,-,-,-
CC(C)N1C(=O)/C(=C\c2nc3ccccc3c(=O)[nH]2)c2ccccc21,-,-,-,55,70,-
O=C(Nc1c(Cl)cccc1Cl)c1ccc(-c2ccccc2)cc1,.,-,-,-,-,-
CC1CCN(C2(O)C(=O)Nc3ccc(Br)cc32)CC1 (configuration not stated),-,82.6,-,-,-,93.0
CCC(CO)[n+]1c(C)cc(/C=C2\Sc3ccccc3N2Cc2ccccc2)cc1C (configuration not stated),-,-,-,-,-,-
Cc1cc(/C=N/Nc2ccc([N+](=O)[O-])cn2)c(C)n1-c1ccccc1,.,-,-,-,-,-
O=S(=O)(NCC1CCCO1)c1ccc(S(=O)(=O)N(Cc2ccc(F)cc2)Cc2ccccn2)cc1 (configuration not stated),-,-,-,-,-,-
C=C1C(=O)[C@@]23[C@H](O)C[C@@H]4C(C)(C)CC[C@H](O)[C@]4(C)[C@@H]2C[C@H](O)[C@@H]1[C@H]3O,.,-,-,-,80,-
NC(=O)C1CCN(S(=O)(=O)c2cccc(C(=O)O)c2)CC1,-,-,-,-,-,-
Oc1c(CN2CCN(c3ccccc3)CC2)cc(Br)c2cccnc12,.,-,-,-,-,.
COc1ccc(N2C(=O)CC(S/C(N)=N/N=C/c3ccnc4ccccc34)C2=O)cc1 (configuration not stated),.,75[fluorescence artefact?],-,-,81,-

# Compound activity deposited in PubChem BioAssay by several laboratories.
